As a reminder, the AC50 is the concentration giving half of the maximal activity seen.

Active and inactive are the calls of the source. Rule for the calls: active = hit-call score of the fitted dose curve at least 0.9, where 1 is the maximum; inactive = score below 0.9.

A short description of assay [1]: ATG_GRE_CIS: Attagene CIS-FACTORIAL HepG2 Assay for human Glucocorticoid Response Elements (GRE) (AID 2282947). The settings on record: HepG2 GRE cis-reporter, Attagene multiplex mRNA; actives raise or lower the signal. In short, it runs like this: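 Transiently transfected HepG2 cells carrying GRE cis-reporter units (endogenous TF activity) dosed 24 h; reporter mRNA quantified by RT-PCR, 6-FAM labelling, HpaI digestion and capillary electrophoresis. Bidirectional fit versus DMSO baseline.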

Assay [2] can be described thus: ATG_ISRE_CIS: Attagene CIS-FACTORIAL HepG2 Assay for human Interferon Regulatory Factor 1 (IRF1) binding to an Interferon-Stimulated Response Element (ISRE) (AID 2282948). The settings on record: HepG2 ISRE cis-reporter (Attagene), mRNA transcription readout; actives raise or lower the signal. Put shortly:
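HepG2 cells transiently transfected with multiplexed cis-promoter reporter units; after 24 h compound exposure, reporter mRNA quantified by RT-PCR, FAM labelling, HpaI digestion and capillary electrophoresis. Bidirectional fit versus DMSO baseline.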

Assay [3] can be described thus: ATG_M_32_CIS: Attagene CIS-FACTORIAL HepG2 Assay for M32 Transcription Factor (Internal Marker) (AID 2282949).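 Note: background control marker of the multiplexed CIS panel rather than a real target.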 The settings on record: HepG2 Attagene cis-factorial M32 reporter, mRNA; actives raise or lower the signal. In short, it runs like this:
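Fluorescent capillary electrophoresis peaks of HpaI-digested, FAM-labelled RT-PCR reporter products give the signal. Source: transiently transfected human liver HepG2 cells, 24 h after chemical dosing; bidirectional fitting against DMSO.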

Assay [4] is described as follows: ATG_M_06_CIS: Attagene CIS-FACTORIAL HepG2 Assay for M06 Transcription Factor (Internal Marker) (AID 2282950). The settings on record: HepG2 Attagene CIS-FACTORIAL M06 internal marker reporter; actives raise or lower the signal. In short, it runs like this: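 Cells (HepG2, transiently carrying cis-driven reporter units) receive chemical for 24 h before RNA isolation. Reporter cDNA is PCR-amplified, FAM-labelled by primer extension, HpaI-digested and sized on a capillary analyser.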

In assay [5] the target is Hypoxia-inducible factor 1-alpha (Homo sapiens) (UniProt Q16665). The assay is described as follows: ATG_HIF1a_CIS: Attagene CIS-FACTORIAL HepG2 Assay for human Hypoxia Inducible Factor 1 (HIF1A) (AID 2282951). The settings on record: HepG2 Attagene cis-factorial HIF1a reporter transcription; actives raise or lower the signal. Put shortly:
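Transient MRTU transfection of human HepG2 liver cells, 24 h compound treatment, then total RNA isolation, oligo(dT) reverse transcription, PCR amplification, fluorescent labelling and capillary electrophoresis of reporter fragments. Gain or loss relative to DMSO.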

In assay [6] the target is Hepatocyte nuclear factor 6 (Homo sapiens) (UniProt Q9UBC0). The assay is described as follows: ATG_HNF6_CIS: Attagene CIS-FACTORIAL HepG2 Assay for human Hepatocyte Nuclear Factor 6 (HNF6) (AID 2282952). The note with it: HepG2 Attagene cis-factorial HNF6 reporter transcription; actives raise or lower the signal. In short, it runs like this:
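Transiently transfected HepG2 cells expressing cis-regulated reporter transcription units were exposed to chemical for 24 h in a 24-well format. Reporter transcript abundance was determined by fluorescence capillary electrophoresis.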

For assay [7], the target named is Heat shock factor protein 1 (Homo sapiens) (UniProt Q00613). The assay is described as follows: ATG_HSE_CIS: Attagene CIS-FACTORIAL HepG2 Assay for human Heat Shock Transcription Factor 1 (HSE) (AID 2282953). The settings on record: HepG2 HSE cis-reporter, Attagene RNA transcription; actives raise or lower the signal. Put shortly:
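Liver-derived HepG2 cells carry transiently introduced multiple reporter units governed by cis promoters. Reporter RNA measured 24 h post-dose through reverse transcription, PCR amplification, fluorescent labelling and capillary electrophoresis, normalised to DMSO.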

A short description of assay [8]: ATG_MRE_CIS: Attagene CIS-FACTORIAL HepG2 Assay for human Metal Responsive Element (MRE) (AID 2282954). The note with it: HepG2 MRE cis-reporter transcription, Attagene multiplex; actives raise or lower the signal. In short, it runs like this: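 HepG2 cells transiently transfected with cis-element-driven reporter units; mRNA measured 24 h after dosing. Reporter transcripts quantified by RT-PCR, FAM labelling, HpaI digestion and capillary electrophoresis; bidirectional fit versus DMSO.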

The target of assay [9] is Paired box protein Pax-6 (Homo sapiens) (UniProt P26367). The assay is described as follows: ATG_Pax6_CIS: Attagene CIS-FACTORIAL HepG2 Assay for human Paired Box 6 (PAX6) (AID 2282956). The note with it: HepG2 CIS-FACTORIAL PAX6 reporter transcription, RNA readout; actives raise or lower the signal. Put shortly: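 HepG2 cells transiently transfected with multiplexed cis-promoter reporter units (endogenous TF activity) were dosed for 24 h. Reporter mRNA was quantified by RT-PCR, 6-FAM labeling, HpaI digestion and capillary electrophoresis; bidirectional fitting versus DMSO baseline.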
Sequence of Paired box protein Pax-6 (Homo sapiens) (P26367 whole entry, looked up): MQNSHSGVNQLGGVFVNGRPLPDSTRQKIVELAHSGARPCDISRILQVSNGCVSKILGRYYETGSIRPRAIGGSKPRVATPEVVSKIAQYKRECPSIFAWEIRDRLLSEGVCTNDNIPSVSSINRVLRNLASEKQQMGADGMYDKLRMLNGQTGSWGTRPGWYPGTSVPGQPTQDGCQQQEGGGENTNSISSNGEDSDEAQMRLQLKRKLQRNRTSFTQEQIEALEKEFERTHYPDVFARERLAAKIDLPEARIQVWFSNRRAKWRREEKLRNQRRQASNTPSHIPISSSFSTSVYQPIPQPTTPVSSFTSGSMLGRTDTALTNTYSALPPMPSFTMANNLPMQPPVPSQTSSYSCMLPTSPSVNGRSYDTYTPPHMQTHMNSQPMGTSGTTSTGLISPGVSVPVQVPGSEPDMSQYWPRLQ

A short description of assay [10]: ATG_PXRE_CIS: Attagene CIS-FACTORIAL HepG2 Assay for human Pregnane X Receptor Element (PXRE) (AID 2282957). The settings on record: HepG2 Attagene CIS-FACTORIAL PXRE reporter, mRNA; actives raise or lower the signal. Put shortly: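 Cis-element reporter mRNA in human hepatoma HepG2 cells is measured 24 h post-dosing by RT-PCR, primer-extension labeling and capillary electrophoresis; gain or loss of signal is fitted relative to DMSO.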

A short description of assay [11]: ATG_RORE_CIS: Attagene CIS-FACTORIAL HepG2 Assay for human RAR-related Orphan Receptor Element (RORE) (AID 2282959). The note with it: HepG2 Attagene cis-factorial RORE reporter, mRNA; actives raise or lower the signal. In short, it runs like this: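 Transient MRTU transfection of human HepG2 liver cells (FuGene 6); 24 h compound exposure; TriZol RNA, oligo(dT) RT, PCR, FAM labeling, HpaI cut, CE fragment analysis. DMSO = negative control/baseline.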

Assay [12] concerns the target Transcription factor Sp1 (Homo sapiens) (UniProt P08047). The assay is described as follows: ATG_Sp1_CIS: Attagene CIS-FACTORIAL HepG2 Assay for human Specificity Protein 1 (Sp1) (AID 2282961). The note with it: HepG2 Sp1 cis-reporter transcription, actives raise or lower the signal. Put shortly: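 Transient MRTU-transfected HepG2, 24 h compound exposure. Total RNA → oligo(dT) RT → PCR of reporter → 6-FAM primer extension → HpaI digest → CE. Endpoint fitted both directions vs DMSO.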

Assay [13] is described as follows: ATG_SREBP_CIS: Attagene CIS-FACTORIAL HepG2 Assay for human Sterol Regulatory Element Binding (SREBP) (AID 2282962). The note with it: HepG2 Attagene cis-factorial SREBP reporter, mRNA; actives raise or lower the signal. Put shortly:
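HepG2 cells transiently transfected with multiplexed cis-element reporter units report endogenous transcription factor activity. After 24 h of chemical exposure, reporter mRNA was quantified by RT-PCR, 6-FAM labelling, HpaI digestion and capillary electrophoresis; bidirectional fits used DMSO as baseline.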

For assay [14], the target named is Signal transducer and activator of transcription 3 (Homo sapiens) (UniProt P40763). The assay is described as follows: ATG_STAT3_CIS: Attagene CIS-FACTORIAL HepG2 Assay for human Signal Transducer and Activator of Transcription 3 (STAT3) (AID 2282963). The settings on record: HepG2, Attagene cis-factorial STAT3 reporter transcription; actives raise or lower the signal. In short, it runs like this: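 HepG2 cells transiently transfected with multiple cis-element-driven reporter units report endogenous transcription factor activity. After 24 h compound exposure, reporter mRNA is measured by RT-PCR, 6-FAM labelling, HpaI digestion and capillary electrophoresis. Fitted bidirectionally versus DMSO.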
Sequence of Signal transducer and activator of transcription 3 (Homo sapiens) (P40763 whole entry, looked up): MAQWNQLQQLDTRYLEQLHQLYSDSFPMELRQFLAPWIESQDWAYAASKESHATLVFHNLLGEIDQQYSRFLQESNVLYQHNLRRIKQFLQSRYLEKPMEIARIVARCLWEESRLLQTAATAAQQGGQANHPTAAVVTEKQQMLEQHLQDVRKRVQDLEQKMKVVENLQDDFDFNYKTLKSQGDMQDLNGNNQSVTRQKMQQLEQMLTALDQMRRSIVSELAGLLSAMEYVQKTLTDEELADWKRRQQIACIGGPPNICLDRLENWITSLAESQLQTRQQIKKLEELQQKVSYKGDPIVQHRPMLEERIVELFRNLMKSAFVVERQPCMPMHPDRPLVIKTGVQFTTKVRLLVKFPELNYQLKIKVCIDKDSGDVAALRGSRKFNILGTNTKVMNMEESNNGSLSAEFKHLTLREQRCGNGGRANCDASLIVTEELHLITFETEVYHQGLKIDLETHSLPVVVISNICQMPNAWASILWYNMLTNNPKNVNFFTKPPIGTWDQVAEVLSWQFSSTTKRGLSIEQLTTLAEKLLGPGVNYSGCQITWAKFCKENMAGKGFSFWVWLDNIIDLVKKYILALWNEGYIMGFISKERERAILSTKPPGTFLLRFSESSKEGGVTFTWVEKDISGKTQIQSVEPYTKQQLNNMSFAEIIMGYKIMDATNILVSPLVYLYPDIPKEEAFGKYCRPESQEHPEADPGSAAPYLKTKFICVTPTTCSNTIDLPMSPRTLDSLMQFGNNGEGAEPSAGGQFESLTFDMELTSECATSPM

Assay [15] is described as follows: ATG_TA_CIS: Attagene CIS-FACTORIAL HepG2 Assay for human TA Basal Promoter (AID 2282964). The settings on record: HepG2 Attagene CIS-factorial TA basal promoter reporter; actives raise or lower the signal. Put shortly: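 Background internal-marker endpoint from a 52-component HepG2 cis-reporter panel. Cells treated 24 h; reporter transcripts quantified via RT-PCR and CE fluorescence against DMSO baseline.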

Assay [16] in a line: ATG_TCF_b_cat_CIS: Attagene CIS-FACTORIAL HepG2 Assay for human T-Cell-Factor with beta-catenin (TCF/b-cat) (AID 2282965). The settings on record: HepG2 TCF/beta-catenin cis-reporter transcription, actives raise or lower the signal. In short, it runs like this: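 HepG2, transient MRTU transfection, cis-element-driven reporters (endogenous TFs). 24 h compound exposure. Readout: reporter mRNA by RT-PCR + 6-FAM primer extension, HpaI digest, capillary electrophoresis. Gain/loss fit vs DMSO baseline.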

Assay [17] in a line: ATG_PBREM_CIS: Attagene CIS-FACTORIAL HepG2 Assay for human Phenobarbital-responsive Enhancer Module (PBREM) (AID 2282955). The note with it: HepG2 PBREM cis-reporter, Attagene multiplexed transcription; actives raise or lower the signal. In short, it runs like this: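 Endogenous transcription factors in human liver HepG2 cells drive a PBREM cis-element reporter, whose transcript level after 24 h treatment is quantified by RT-PCR with capillary electrophoresis; activity fitted in both directions against DMSO.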

A short description of assay [18]: ATG_Sox_CIS: Attagene CIS-FACTORIAL HepG2 Assay for human SRY-box transcription factor (SOX) (AID 2282960). The note with it: HepG2 Attagene cis-factorial SOX reporter, mRNA; actives raise or lower the signal. In short, it runs like this: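 Endogenous factor activity in human liver HepG2 cells carrying transfected cis-regulated reporter units. RNA taken 24 h post-dose, reverse-transcribed, PCR-amplified and sized by capillary electrophoresis. Gain or loss of signal fitted relative to DMSO.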

Assay [19] in a line: ATG_PPRE_CIS: Attagene CIS-FACTORIAL HepG2 Assay for human Peroxisome Proliferator-activated Response Element (PPRE) (AID 2282958). The note with it: HepG2 PPRE cis-element reporter, Attagene transcription factor profiling; actives raise or lower the signal. Put shortly:
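HepG2, transient MRTU transfection (cis promoter elements, endogenous TFs). 24 h dosing. RNA → oligo(dT) RT → PCR → 6-FAM primer extension → HpaI digest → CE. Bidirectional fit vs DMSO.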

Sequence of Transcription factor Sp1 (Homo sapiens) (P08047 whole entry, looked up): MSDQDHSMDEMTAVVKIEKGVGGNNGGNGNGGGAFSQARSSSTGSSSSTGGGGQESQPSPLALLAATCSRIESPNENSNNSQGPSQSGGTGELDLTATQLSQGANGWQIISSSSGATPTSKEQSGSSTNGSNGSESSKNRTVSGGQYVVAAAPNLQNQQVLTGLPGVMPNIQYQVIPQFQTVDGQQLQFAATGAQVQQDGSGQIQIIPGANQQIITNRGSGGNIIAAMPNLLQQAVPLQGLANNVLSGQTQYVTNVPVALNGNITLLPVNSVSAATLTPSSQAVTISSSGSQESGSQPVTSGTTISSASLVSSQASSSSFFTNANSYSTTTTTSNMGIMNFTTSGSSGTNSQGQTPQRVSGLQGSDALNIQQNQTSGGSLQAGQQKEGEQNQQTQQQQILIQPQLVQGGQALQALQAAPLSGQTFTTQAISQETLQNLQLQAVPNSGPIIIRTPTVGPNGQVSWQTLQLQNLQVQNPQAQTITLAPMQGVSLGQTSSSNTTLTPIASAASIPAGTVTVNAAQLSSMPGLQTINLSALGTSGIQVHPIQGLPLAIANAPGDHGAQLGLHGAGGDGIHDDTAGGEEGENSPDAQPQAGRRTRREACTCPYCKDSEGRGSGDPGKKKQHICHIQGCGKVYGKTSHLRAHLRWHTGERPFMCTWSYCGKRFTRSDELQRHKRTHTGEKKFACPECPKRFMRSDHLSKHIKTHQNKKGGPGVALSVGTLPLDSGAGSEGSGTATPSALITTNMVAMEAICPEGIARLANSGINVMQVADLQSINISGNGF
Sequence of Heat shock factor protein 1 (Homo sapiens) (Q00613 whole entry, looked up): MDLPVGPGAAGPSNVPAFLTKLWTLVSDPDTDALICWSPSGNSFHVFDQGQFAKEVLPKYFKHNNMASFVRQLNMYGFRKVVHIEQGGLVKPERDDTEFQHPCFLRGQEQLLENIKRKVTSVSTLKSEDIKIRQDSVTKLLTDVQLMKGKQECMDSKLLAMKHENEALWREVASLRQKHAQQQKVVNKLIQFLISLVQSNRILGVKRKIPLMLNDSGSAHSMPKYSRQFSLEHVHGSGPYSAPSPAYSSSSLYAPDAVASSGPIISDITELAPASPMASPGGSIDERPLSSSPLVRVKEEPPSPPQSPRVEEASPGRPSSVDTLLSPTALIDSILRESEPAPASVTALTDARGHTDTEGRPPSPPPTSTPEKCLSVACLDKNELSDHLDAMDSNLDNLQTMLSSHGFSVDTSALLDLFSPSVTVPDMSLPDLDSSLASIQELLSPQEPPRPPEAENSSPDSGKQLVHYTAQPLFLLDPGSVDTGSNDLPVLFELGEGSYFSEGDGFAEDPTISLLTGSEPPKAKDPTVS
Sequence of Hypoxia-inducible factor 1-alpha (Homo sapiens) (Q16665 whole entry, looked up, the tested form may be a part): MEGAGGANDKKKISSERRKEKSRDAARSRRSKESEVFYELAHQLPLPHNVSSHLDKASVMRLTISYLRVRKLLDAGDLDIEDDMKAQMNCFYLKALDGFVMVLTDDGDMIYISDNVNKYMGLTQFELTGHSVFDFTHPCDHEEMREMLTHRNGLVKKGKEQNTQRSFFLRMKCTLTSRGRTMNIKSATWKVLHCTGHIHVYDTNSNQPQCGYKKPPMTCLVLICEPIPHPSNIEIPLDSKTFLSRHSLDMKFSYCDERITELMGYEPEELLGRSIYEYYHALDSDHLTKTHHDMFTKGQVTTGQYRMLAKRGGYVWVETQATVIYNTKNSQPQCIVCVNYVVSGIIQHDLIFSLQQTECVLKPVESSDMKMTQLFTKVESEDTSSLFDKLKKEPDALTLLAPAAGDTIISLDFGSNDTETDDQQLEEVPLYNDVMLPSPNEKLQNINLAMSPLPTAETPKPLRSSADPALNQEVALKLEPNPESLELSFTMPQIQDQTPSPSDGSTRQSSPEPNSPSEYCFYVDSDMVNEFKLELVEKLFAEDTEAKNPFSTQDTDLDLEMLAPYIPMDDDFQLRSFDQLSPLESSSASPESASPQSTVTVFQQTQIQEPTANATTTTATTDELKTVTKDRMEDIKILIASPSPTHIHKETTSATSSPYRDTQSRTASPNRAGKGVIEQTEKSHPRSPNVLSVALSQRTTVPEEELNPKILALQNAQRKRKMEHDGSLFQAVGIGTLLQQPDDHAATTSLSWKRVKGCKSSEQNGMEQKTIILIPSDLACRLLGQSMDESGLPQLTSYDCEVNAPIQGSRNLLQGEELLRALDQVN
Sequence of Hepatocyte nuclear factor 6 (Homo sapiens) (Q9UBC0 whole entry, looked up): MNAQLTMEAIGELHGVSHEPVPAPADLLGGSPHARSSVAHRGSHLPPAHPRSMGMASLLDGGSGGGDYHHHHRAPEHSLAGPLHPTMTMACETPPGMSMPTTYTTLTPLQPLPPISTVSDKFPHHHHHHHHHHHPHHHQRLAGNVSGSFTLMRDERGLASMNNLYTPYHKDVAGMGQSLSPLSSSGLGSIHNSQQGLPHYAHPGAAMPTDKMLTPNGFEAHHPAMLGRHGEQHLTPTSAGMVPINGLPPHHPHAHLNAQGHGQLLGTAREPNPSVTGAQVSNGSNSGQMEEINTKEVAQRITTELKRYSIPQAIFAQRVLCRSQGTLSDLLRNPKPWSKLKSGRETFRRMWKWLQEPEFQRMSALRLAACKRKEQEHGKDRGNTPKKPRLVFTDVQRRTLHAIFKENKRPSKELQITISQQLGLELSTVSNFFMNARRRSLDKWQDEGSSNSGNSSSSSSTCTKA

`COc1ccc(C(Cl)=C(c2ccc(OC)cc2)c2ccc(OC)cc2)cc1`: the compound was classed as inactive in [1], in assay [2], in [3], in assay [4], in assay [5] and in assay [6]. Moreover, the result in [7], in [8], in [9], in assay [11], in assay [12] and in [13] was inactive. The result in assay [14], in [15] and in assay [16] was inactive. Besides, the half-maximal activity concentration (AC50) in assay [10] was 2.54 µM (active).

`O=c1cc(-c2ccccc2)oc2ccccc12`: the result in assay [1], in assay [3], in assay [4], in assay [5], in assay [18] and in [12] was inactive. Also, the outcome in assay [13] and in assay [14] was inactive. Also, the concentration at half-maximal activity (AC50) is 127 µM (active) in [2]; 178 µM (active) in assay [7]; 124 µM (active) in assay [8]; 99.5 µM (active) in [17]; 99.5 µM (active) in [9]; 4.25 µM (active) in assay [10]. The half-maximal activity concentration (AC50) is 99.5 µM (active) in assay [15] and 25.2 µM (active) in assay [16].

Regarding `CN1C(=O)N(C)C(O)C1O` (centres undefined), the compound was called inactive in assay [1], in [2], in assay [3], in assay [4], in assay [5] and in assay [6]. Also, the result in [8], in assay [9], in [10], in assay [19], in assay [11] and in [18] was inactive. The compound was classed as inactive in assay [12], in assay [13], in assay [14], in [15] and in assay [16].

For `CC(=O)Oc1ccc(C)cc1`, the compound was called inactive in assay [1], in [2], in [3], in [4], in assay [5] and in assay [7]. Besides, the outcome in assay [8], in assay [9], in assay [19], in assay [18], in assay [12] and in [13] was inactive. Besides, the call in assay [14], in assay [15] and in assay [16] was inactive.

(Values after PubChem BioAssay (EPA / NIEHS).)
